From ChEMBL document CHEMBL3433997, “St. Jude Leishmania screening dataset” (2016)

How the values were obtained:
Type in all cases: functional
[1] = molecular target: Solute carrier family 2, facilitated glucose transporter member 1 (Homo sapiens) (UniProt P11166); assay: ST_JUDE_LEISH: Cytotoxicity at 2uM final concentration against transgenic Leishmania Mexicana promastigotes LmGLUT1 that are glucose transport deficient and complemented with the human glucose transporter GLUT1. Activity is measured by DNA content using SYBR green in vitro
Chain of Solute carrier family 2, facilitated glucose transporter member 1 (Homo sapiens) (P11166 whole entry): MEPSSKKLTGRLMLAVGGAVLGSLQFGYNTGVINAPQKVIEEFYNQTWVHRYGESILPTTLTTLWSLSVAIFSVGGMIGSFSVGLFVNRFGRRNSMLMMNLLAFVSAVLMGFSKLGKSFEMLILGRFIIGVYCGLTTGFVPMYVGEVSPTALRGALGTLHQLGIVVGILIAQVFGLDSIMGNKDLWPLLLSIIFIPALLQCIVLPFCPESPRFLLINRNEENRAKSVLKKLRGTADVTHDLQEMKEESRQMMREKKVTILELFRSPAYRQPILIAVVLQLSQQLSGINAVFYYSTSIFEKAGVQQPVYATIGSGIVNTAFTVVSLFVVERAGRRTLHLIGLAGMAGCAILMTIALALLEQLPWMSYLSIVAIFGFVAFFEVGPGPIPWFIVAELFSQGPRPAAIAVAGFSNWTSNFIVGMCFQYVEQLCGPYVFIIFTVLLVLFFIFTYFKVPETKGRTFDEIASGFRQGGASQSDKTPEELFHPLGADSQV

[2] = molecular target: Hexose transporter 1 (Plasmodium falciparum) (UniProt O97467); assay: ST_JUDE_LEISH: Cytotoxicity at 2uM final concentration against transgenic Leishmania Mexicana promastigotes LmPfHT that are glucose transport deficient and complemented with the Plasmodium falciparum hexose transporter. Activity is measured by DNA content using SYBR green in vitro
[3] = molecular target: Glucose transporter (Leishmania mexicana) (UniProt O61059); assay: ST_JUDE_LEISH: Cytotoxicity at 2uM final concentration against transgenic Leishmania Mexicana promastigotes LmGT2 that are glucose transport deficient and complemented with the L. Mexicana glucose transporter 2. Activity is measured by DNA content using SYBR green in vitro

Structure (SMILES)	inhibition [1] [%]	inhibition [2] [%]	inhibition [3] [%]
N=C(N)Nc1nc(-c2cc(NC(=O)C(F)(F)F)cc([N+](=O)[O-])c2)cs1	0.23	0.51	1
COc1ccc(CNCc2ccc(-c3cccc(-c4nc5ccccc5[nH]4)c3)cc2)cc1	5.98	6.56	2.14
COc1ccc2nccc([C@@H](O)CN3CCC(NC(=O)c4cc5cccnc5[nH]4)CC3)c2c1	5.47	3.5	-0.32
Cn1nccc1C(=O)NCCNCc1cccc(-c2ccc(-c3nc4cc(C(F)(F)F)ccc4[nH]3)s2)c1	16.3	15.5	14.6
COc1ccc2nc(SC(C)C(=O)c3c[nH]c4ccccc34)[nH]c2c1 (stereo unspecified)	2.5	0.87	2.35
COc1ccc(-c2cccc(NC(=O)c3ccc(Cl)cc3)c2)cc1CN1CCCC1	11.3	9.27	5.55
Cc1ccc2nc(C)cc(Nc3ccccc3O)c2c1	-0.76	-1.41	-1.03
O=C(c1cccc(COc2ccc3c(c2)CCN(C2CCCC2)CC3)c1)N1CCN(c2ccncc2)CC1	8.85	5.59	7.88
COc1ccc(N2CCN(CCCCNC(=O)c3ccc(NC(=O)c4ccc(Cl)c(Cl)c4)cc3)CC2)c(OC)c1	2.23	1.72	1.65
Cc1noc(C)c1-c1ccc2c(Nc3ccccc3C(C)(C)C)c(C(=O)NCc3ccc4c(c3)OCO4)cnc2c1	-1.21	2.69	-0.92
Cc1[nH]n(-c2cccc(Cl)c2)c(=O)c1-c1ccc(Cl)cc1	-3.78	-2.18	-2.07
COc1ccc(-c2cccc(NC(=O)c3cccs3)c2)cc1CN1CCCN(C)CC1	0.38	0.37	-1.25
